Data from PubChem BioAssay AID485313 (National Center for Advancing Translational Sciences (NCATS), 2010).
Screen size: about 320,000 compounds; about 7,600 (2.4%) were called active. Another 3% or so got no clear call; they are omitted. Calls follow the shape of the dose curve; as a rule, active = well fitted activation curve with a large enough effect; inconclusive = small, poorly fitted or top-dose-only effect; inactive = no such curve, though single readings can be large or run the other way. Shown is part of a subset that was picked to be rich in actives.

Assay: qHTS Assay for NPC1 Promoter Activators; also: nearly all actives have a fitted effect of over 60% in size;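 as to activation: reporter is driven by a mutant NPC1 promoter; % of control where 0% means no effect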
Details: Huh7 NPC1 promoter luciferase reporter, 24 h; series mostly up to 9.22 µM; activation: at the top concentration
Outline: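 Huh7 reporter cells (NPC1 promoter driving luciferase) are dosed with compound for 24 h at 37 °C, 5% CO2; luciferase detection reagent is then added and luminescence measured after 10 min at ambient temperature.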
Potency is read from the fitted curve at half-maximal effect.

activation, inactive:
COc1ccc(CNC(=O)CN2C(=O)NC3(CCCc4sccc43)C2=O)cc1 (stereo unspecified) -0.775%, CC[C@H](C)C(=O)N[C@H]1CCCN1C(=O)/C=C/c1ccccc1 -1.89%, C/C(=N\Nc1nc(Nc2ccccc2)nc(N2CCOCC2)n1)c1cccs1 -1.07%, Cc1ccc(NC(=O)Cc2nc(COC(=O)C(C)NS(=O)(=O)c3ccc(C)cc3)cs2)cc1 (stereo unspecified) 4.04%, CC1(C)CC(=O)C=C(c2ccc3ncccc3c2)C1 -0.503%, COc1ccc(C(=O)CSc2nc(C)cc(C)n2)cc1[N+](=O)[O-] 2.6%, O=C(NCC1CCC(C(=O)O)CC1)OCc1ccccc1 (stereo unspecified) 2.31%, CCOc1ccc(NC(=O)N(CCC(C)C)C(C)c2ccco2)cc1 (stereo unspecified) -0.897%, CCC(C)N(C)C1CCN(C(=S)Nc2ccc(OC)cc2)CC1 (stereo unspecified) 3.73%, O=C(Nc1cccc(NC(=O)c2ccco2)c1)c1cnccn1 2.89%, COc1ccc(OCCCC(=O)Nc2cccc(S(=O)(=O)N3CCCCCC3)c2)cc1 4.23%, N#CCCN(C(=O)COC(=O)C1CCN(c2ccc(C(F)(F)F)cn2)CC1)c1ccc(F)cc1 -1.26%, CCc1cc(C(=O)Nc2nnc(C3CC3)s2)sc1C 29.4%, Cc1ccc(C)c(OCC(=O)NNC(=O)C2CCC2)c1 -0.23%, CCCc1c(C(=O)O)cnn1-c1ccc(Cl)cc1 -5.17%, Cc1ccc(NC(=O)CN(C)C(=O)c2cccc(S(=O)(=O)N3CCCC3)c2)cc1 -0.017%, O=C(CNS(=O)(=O)c1ccc2c(c1)OCCCO2)N1CCN(c2ccc(F)cc2)CC1 4.82%, Cc1cc(C)cc(OCC(=O)Nc2ccc(N3CCOCC3)cc2N2CCOCC2)c1 -2.18%, Brc1ccccc1C1Nc2cccc3cccc(c23)N1 -5.12%, CN(Cc1ccccn1)Cc1nc(-c2ccc(Cl)cc2)no1 11.1%, Cc1cc(/C=C(/C#N)C(=O)Nc2ccc(Cl)cc2)c(C)n1-c1cccnc1 11.6%, O=C(CSc1nnc(COc2ccc(Cl)cc2)n1Cc1ccco1)N1CCNC1=O -9.88%, Cn1c(CCN2CCCC2)nc2cc(NS(=O)(=O)c3ccccc3)ccc21 -7.01%, COc1ccc(NC(=O)CN(C)C(=O)c2cc(C3CC3)nn2-c2ccccc2)cc1 -2.75%, Cc1ccc(C)c(C(C)NC(=O)C2CCCO2)c1 (stereo unspecified) -4.88%, Cc1cccc(NC(=O)c2ccc3nsnc3c2)c1C 12.2%, COc1cc(OC)cc(-c2c(-c3cccs3)c3cc(-c4ccc(OC)nc4)ccc3n2C)c1 2.03%, O=C(CCNS(=O)(=O)c1ccccc1C(F)(F)F)Nc1ccncc1 -2.75%, Cc1ccc(S(=O)(=O)N(CC(=O)Nc2cccc([N+](=O)[O-])c2)Cc2ccc(Cl)cc2)cc1 -0.0248%, Nc1nnc(SCC(=O)NCC(=O)Nc2ccc(F)c(F)c2F)s1 1.83%, CN(Cc1cccnc1)C(=O)c1cc(COc2ccc3ncccc3c2)on1 -17.8%, CCOC(=O)C1=C(c2ccccc2)O/C(=C(/C(=O)OC)C(F)(F)F)S1 10.5%, COc1ccc(CS(=O)/C(Cl)=C(/Cl)C(=O)Nc2ccc(OC)nc2)cc1 (stereo unspecified) -23.3%, O=C(CCNC(=O)c1ccc([N+](=O)[O-])cc1)NC1CCCCC1 -0.237%, CC(=O)NC(c1cccs1)c1cc(Br)c2cccnc2c1O (stereo unspecified) -34.6%, O=C(CCc1ccccc1Cl)Nc1ccc(S(=O)(=O)Nc2nccs2)cc1 0.222%, O=C(Nc1sc2c(c1C(=O)O)CCC2)c1ccccc1F 6.62%, Cc1cccc(NC(=O)Nc2ccc(OCc3ccccc3)cc2)n1 1.29%, COc1cc2ccccc2cc1C(=O)Nc1ccncc1 16.7%, COc1ccc(OCC(=O)Nc2nnc(-c3ccco3)s2)cc1 -6.29%, CCN(CC)C(CNC(=O)CSc1nnnn1-c1cccc(F)c1)c1ccco1 (stereo unspecified) -0.632%, O=C(OCC(=O)N1CCc2ccccc21)c1ccc([N+](=O)[O-])cc1 0.374%, CCN(CC(=O)NCc1ccc(Cl)cc1)C(=O)c1c(C)noc1C -2.27%, Cc1csc(=O)n1CCC(=O)OCC(=O)NNC(=O)c1ccc(Br)cc1 -1.37%, COc1ccc(/C(C)=N/NC(=O)c2ccc3nc[nH]c3c2)cc1 -2.23%, O=C(NCc1cccnc1)C(=O)Nc1nc(-c2ccccc2)cs1 26.3%, O=S(=O)(Nc1ccc(-n2cnnn2)cc1)c1ccc(Cl)cc1 -2.86%, CC(C(=O)NC1CCCC1)N1CCN(S(=O)(=O)c2ccccc2Cl)CC1 (stereo unspecified) -3.61%, CC(=O)c1ccc(OCCCC(=O)Nc2ccc(C)c(S(=O)(=O)N3CCOCC3)c2)cc1 -8.15%, Cc1ccc(C(=O)OCC(=O)NCc2cc(C)c(O)c(C)c2)cc1S(=O)(=O)N1CCCCC1 0.848%, CCOC(=O)N1CCN(S(=O)(=O)c2ccc3c(c2)C(C)C(=O)N3)CC1 (stereo unspecified) 1.11%, COc1cc(C(=O)Nc2ncccc2C)ccc1OCC(=O)N1CCOCC1 -2.59%, c1csc(-c2cn3c(n2)SCC3)c1 10.9%, COc1ccc(C(=O)N2CCN(c3ncccn3)CC2)cc1S(=O)(=O)N1CCOCC1 -2.21% [at 1.84 µM], O=C(O)c1ccccc1N=N/C(=N/Nc1cc(S(=O)(=O)O)ccc1O)c1ccccc1 10.8%, O=C(Nn1cnc2ccccc2c1=O)c1ccccc1 1.3%, COc1ccc(N(Cc2ccccc2)S(=O)(=O)c2cccc(C(=O)O)c2)cc1 0.572%, CCCNC(=O)CCc1c(C)nc2c(c(C)nn2-c2ccc(C)cc2)c1C -3.24%, CC(=O)c1ccc(S(=O)(=O)NCCC(=O)N2CCN(c3ccccn3)CC2)cc1 -0.622%, CNc1nc(SC)nc(N(C#N)CC(=O)OC)n1 -10.5%, CCCc1nc2ccccc2c(=O)n1NC(=O)c1c(O)c2ccccc2[nH]c1=O -0.169%, O=C(COC(=O)Cc1ccc(Br)cc1)Nc1ccc(N2CCOCC2)cc1 -1.47%, COc1ccc(C(=O)N/N=c2\oc3ccccc3cc2C(N)=O)cc1 3.62%, COc1ccccc1Nc1nnc(SC(C)C(=O)NC2CC2)s1 (stereo unspecified) -1.22%, CN(CC(=O)NCC(c1ccccc1)N1CCCC1)S(=O)(=O)c1ccc(Cl)cc1 (stereo unspecified) 0.0445%, CCc1ccccc1NC(=O)CSc1nnc(-c2ccncc2)o1 -0.244%, CCOC(=O)CSc1nnc(-c2ccc([N+](=O)[O-])cc2)o1 -4.24%, CC(C)(C)C(=O)OCc1nc(-c2ccc(O)c(O)c2)cs1 -3.2%, Cc1ccc(NC(=O)CCNC(=O)c2ccc([N+](=O)[O-])cc2)cc1S(=O)(=O)N1CCOCC1 -0.724%, O=C(O)c1cc(S(=O)(=O)Nc2ccc3cn[nH]c3c2)ccc1Br 1.48%, COc1ccc(-c2[nH]nc(-c3ccccc3)c2-c2nc3ccccc3[nH]2)cc1 -2.46%, Cc1c(NC(=O)CSc2nnc(-c3cccnc3)n2N)c(=O)n(-c2ccccc2)n1C -4.26%, Cc1ccc(C(=O)NNC2=Nc3cc([N+](=O)[O-])ccc3OC2)cc1 0.883%, Cc1c(NS(=O)(=O)c2cc(C(=O)NCCc3ccc(F)cc3)cc(Cl)c2Cl)c(=O)n(-c2ccccc2)n1C -5.14%, O=C(Nc1cccc(C(=O)NC2CC2)c1)c1ccc(F)c(S(=O)(=O)N2CCOCC2)c1 -1.39%, CSCC[C@H](NC(=O)NC1CCCC1)C(=O)O -1.29%, Cc1cccc(C)c1NC(=O)CNC(=O)c1ccc2c(c1)OCCO2 -1.52%, O=C(Nc1cccc(S(=O)(=O)Nc2ccc(Cl)cc2)c1)c1ccc2c(c1)OCCO2 -14.5%, CCOC(=O)c1ccccc1NC(=O)COC(=O)C(Cc1c[nH]c2ccccc12)NC(C)=O (stereo unspecified) -2.85%, CC(C)n1c(=O)[nH]c2cc(C(=O)Nc3ccccc3)ccc21 -1.34%, Cc1ccc(S(=O)(=O)N(C)CC(=O)NCC(c2ccc(F)cc2)N2CCOCC2)cc1 (stereo unspecified) -9.26%, CCN(CC)S(=O)(=O)c1ccc(CNC(=O)CN2C(=O)NC3(CCc4ccccc43)C2=O)cc1 (stereo unspecified) -1.9%, CCN(CC)S(=O)(=O)c1ccc(C)c(NC(=O)COc2ccc(Br)cc2Cl)c1 -4.98%, CC1CC(C)CN(C(=O)COC(=O)c2ccc3ncsc3c2)C1 (stereo unspecified) -0.452%, O=c1c2ccccc2nc2n1C(CSc1ccc(Cl)cc1)CN2 (stereo unspecified) 1.89%, Cc1ccc(OCC(=O)Nc2nnc(-c3ccco3)s2)cc1 -2.26%, CC(C)Oc1ccc(S(=O)(=O)N2CCOCC2)cc1NC(=O)C1CCCC1 1.15%, Cc1nc2cc(NC(=O)NCc3ccccc3)ccc2o1 25.1%, CCOC(=O)c1sc(N)c(C#N)c1COC(=O)C1=COCCO1 2.48%, CCCc1cc(C(=O)Nc2ccc(C(=O)OC)cc2)cs1 4.68%

Potency, active:
CCOC(=O)c1c(C)[nH]c(C2=NNC(=NC(C)COC)SC2)c1C (stereo unspecified) 1.58 µM, Cn1c(=NC(=O)c2cnccn2)sc2ccccc21 2 µM, COc1ccc(/C=N/Nc2nc3ccccc3c(=O)[nH]2)cc1 3.16 µM, CC(=O)c1ccc(N2Cc3ccccc3C2)cc1 2.51 µM, CS(=O)(=O)N1CCc2nc(-c3ccccc3)sc2C1 2.51 µM, O=C(Nc1nnc(C2CC2)s1)c1ccccn1 1.12 µM, CCC(=O)Nc1sc(C(=O)Nc2ccccc2)c(C)c1C(=O)OC 0.794 µM, O=c1c(-c2ccccc2)coc2cc(O)ccc12 3.16 µM, O=C(Nc1ccc2c(c1)OCCO2)c1cnccn1 2.82 µM, COc1ccc(-c2cn3ccc(C)cc3n2)cc1 0.112 µM, COc1ccc(C(=O)NC2=NCCS2)c(OC)c1 0.891 µM, CCCOC1CCCN(C(=O)c2cc(COc3cncc(Cl)c3)on2)C1 (stereo unspecified) 3.98 µM, Cn1ccnc1SCC(=O)Nc1ccc2c(c1)OCCO2 2.51 µM, O=C(CSC(=S)N1CCCCC1)c1c(F)cccc1F 1.12 µM, O=C(Nc1ccc2c(c1)OCO2)C1CC(c2c(F)cccc2Cl)=NO1 (stereo unspecified) 3.98 µM, COc1cc(CN2CCC(C(N)=O)CC2)ccc1OCc1ccccc1 3.98 µM, COc1cccc(C(=O)Nc2ccc(N3CCCC3)cc2)c1 0.891 µM, O=C(/C=C/c1ccc(N2CCOCC2)cc1)c1ccccc1 2 µM, Cc1ccccc1Nc1nc(-c2cccnc2)cs1 1.78 µM, CC(C)(C)C(=O)Nc1ccc(-c2cn3cccnc3n2)cc1 3.16 µM, Cc1ccnc(Nc2nc3ccccc3s2)n1 3.55 µM
